From the supplement of paper PMC10503962 come the findings set out here.

The subject of the test is Trichuris muris adult worms. The test can be described thus: mean motility score (Paragon pixel variance) of adult worms (arbitrary units); higher = more motile worms, i.e. less anthelmintic effect; extreme values may be limits of the assay. The following applies: 100 µM; 24 h. In outline:
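Single adult Trichuris muris worms, collected from infected NOD SCID mice, were placed in 96-well plates with 100 μL RPMI-1640 plus antibiotics and drug at 100 μM (1% v/v DMSO), then kept at 37°C and 5% CO2 for 24 h. Plates were filmed on an automated phenotyping platform (200 frames, 100 ms apart). Motility score came from Paragon pixel-variance analysis, averaged across replicate wells. Each drug had three worms in three wells, run on three separate occasions, with vehicle and positive controls.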
`C[C@](N)(Cc1ccc(O)c(O)c1)C(=O)O` [methyldopa] showed a mean motility score of 4060.

In turn, `Cc1c(O)cccc1C(=O)N[C@@H](CSc1ccccc1)[C@H](O)CN1C[C@H]2CCCC[C@H]2C[C@H]1C(=O)NC(C)(C)C` [nelfinavir] had a mean motility score of 1430.

Compound `O=C(NCCO[N+](=O)[O-])c1cccnc1` [nicorandil] had a mean motility score of 2790.

In turn, `CCCCc1nc(Cl)c(CO)n1Cc1ccc(-c2ccccc2-c2nn[nH]n2)cc1` [losartan] yielded a mean motility score of 3650.

Turning to `CCOc1cc(CC(=O)N[C@@H](CC(C)C)c2ccccc2N2CCCCC2)ccc1C(=O)O` [repaglinide], the mean motility score was determined as 268.

As for `CCCc1cc(C(N)=S)ccn1` [protionamide], the mean motility score worked out at 2460.

With `CC[C@H]1OC(=O)[C@H](C)[C@@H](O[C@H]2C[C@@](C)(OC)[C@@H](O)[C@H](C)O2)[C@H](C)[C@@H](O[C@@H]2O[C@H](C)C[C@H](N(C)C)[C@H]2O)[C@](C)(OC)C[C@@H](C)C(=O)[C@H](C)[C@@H](O)[C@]1(C)O` [clarithromycin], the mean motility score was determined as 2330.

The compound `N#Cc1ccc(C(c2ccc(C#N)cc2)n2cncn2)cc1` [letrozole] returned a mean motility score of 4830.

In turn, `Nc1ccc(S(=O)(=O)Nc2ccnn2-c2ccccc2)cc1` [sulfaphenazole] had a mean motility score of 3280.

In turn, `Clc1ccc2c(c1)C(N1CCNCC1)=Nc1ccccc1O2` [amoxapine] displayed a mean motility score of 804.

Take `CC(=O)O[C@H]1C(=O)[C@@]2(C)[C@H]([C@H](OC(=O)c3ccccc3)[C@]3(O)C[C@H](OC(=O)[C@H](O)[C@@H](NC(=O)c4ccccc4)c4ccccc4)C(C)=C1C3(C)C)[C@]1(OC(C)=O)CO[C@@H]1C[C@@H]2O` [paclitaxel]: the mean motility score is 1480.

As to `Cl.Nc1c2c(nc3ccccc13)CCCC2` [tacrine hydrochloride], the mean motility score is 2770.

The compound `CCn1cc(C(=O)O)c(=O)c2cc(F)c(N3CCNCC3)cc21` [norfloxacin] registered a mean motility score of 1950.

On to `CN/C(=N/CCSCc1nc[nH]c1C)NC#N` [cimetidine], for which the mean motility score was found to be 2750.

`CCOc1cc2ncc(C#N)c(Nc3ccc(OCc4ccccn4)c(Cl)c3)c2cc1NC(=O)/C=C/CN(C)C` [neratinib] came in with a mean motility score of 1890.

`C=CC(N)CCC(=O)O` (stereo not drawn) [vigabatrin] displayed a mean motility score of 1690.

Regarding `CC[C@H](C)C(=O)O[C@H]1C[C@@H](C)C=C2C=C[C@H](C)[C@H](CC[C@@H]3C[C@@H](O)CC(=O)O3)[C@H]21` [lovastatin], the mean motility score was determined as 96.7.

The compound `CN(C)CCCN1c2ccccc2Sc2ccc(Cl)cc21` [chlorpromazine] showed a mean motility score of 0.

In the case of `Cl.Clc1ccccc1CN1CCc2sccc2C1` [ticlopidine hydrochloride], the mean motility score came to 663.

Take `CCC[C@H](N[C@@H](C)C(=O)N1[C@H](C(=O)O)C[C@@H]2CCCC[C@@H]21)C(=O)OCC` [perindopril]: the mean motility score is 3860.

`CC(=O)Nc1cccc(-n2c(=O)n(C3CC3)c(=O)c3c(Nc4ccc(I)cc4F)n(C)c(=O)c(C)c32)c1` [trametinib] registered a mean motility score of 2980.

`CCCCC1=NC2(CCCC2)C(=O)N1Cc1ccc(-c2ccccc2-c2nn[nH]n2)cc1` [irbesartan] registered a mean motility score of 2360.

Take `C[C@H]1O[C@@H](n2cc(F)c(=O)[nH]c2=O)[C@H](O)[C@@H]1O` [doxifluridine]: the mean motility score is 2010.

The compound `O=c1oc2ccccc2c(O)c1Cc1c(O)c2ccccc2oc1=O` [dicumarol] had a mean motility score of 0.

`COc1c2occc2cc2ccc(=O)oc12` [methoxsalen] yielded a mean motility score of 4190.

Consider `Cc1ncc([N+](=O)[O-])n1CC(C)O` (stereo not drawn) [secnidazole], for which the mean motility score turned out to be 2540.

For the compound `CCC1(c2ccccc2)C(=O)NCNC1=O` [primidone], the mean motility score is 3160.

Consider `Cc1nc(O)c(C#N)cc1-c1ccncc1` [milrinone], for which the mean motility score was found to be 4250.

In turn, `c1ccc(-c2ccc(C(c3ccccc3)n3ccnc3)cc2)cc1` (stereo not drawn) [bifonazole] displayed a mean motility score of 20.

As for `CN(C)CCOC(=O)C(c1ccccc1)C1(O)CCCC1` (stereo not drawn) [cyclopentolate], the mean motility score was 2640.

The compound `O=C1NC(=O)C(c2ccccc2)(c2ccccc2)N1` [phenytoin] yielded a mean motility score of 2510.

Compound `Nc1ccc(C(=O)O)c(O)c1` [aminosalicylic acid] returned a mean motility score of 4450.

`COc1cc(N)c(Cl)cc1C(=O)NC1CCN(CCCOc2ccc(F)cc2)CC1OC.O` (stereo not drawn) [cisapride monohydrate] displayed a mean motility score of 2840.

With `C=CC(=O)N1CCC[C@@H](n2nc(-c3ccc(Oc4ccccc4)cc3)c3c(N)ncnc32)C1` [ibrutinib], the mean motility score was found to be 433.

The compound `CCOC(=O)n1ccn(C)c1=S` [carbimazole] registered a mean motility score of 1610.

Consider `CN/C(=C\[N+](=O)[O-])NCCSCc1csc(CN(C)C)n1` [nizatidine], for which the mean motility score was 3800.

On to `CC/C(=C(/CC)c1ccc(O)cc1)c1ccc(O)cc1` [diethylstilbestrol], for which the mean motility score came to 0.

The compound `CN(C)c1nc(N(C)C)nc(N(C)C)n1` [altretamine] returned a mean motility score of 3430.
